# Reference: PubChem BioAssay AID1159580 (chemical genetic matrix, 2015)
# Values joined by “and” are separate entries in the source; they are usually repeats but may differ in a detail not shown here. Equal values may be shown once. The campaign covered roughly 5,500 compounds. About 2,000 (36%) were called active. About 18% were inconclusive and are not listed. Rule as the data show it: active = normalized growth mostly below about 0.91 (no sharp cut-off); inconclusive = no clear call, values can overlap the other calls; inactive = mostly above about 0.92. The list shows a part of the results.
# Experiment: chemical genetic growth profiling, strain panel (AID 1159580);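 also: tested at 20 µM; growth read once vehicle control cultures reached saturation at 30 °C; 1 = growth at the plate median or of vehicle wells; lower values mean less growth of the strain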
# Settings: S. cerevisiae deletion strains, growth OD
# [1] = locus YAL013W, strain DEP1, stronger effect = lower value
# [2] = locus YDR150W, strain NUM1, stronger effect = lower value
# [3] = locus YGR078C, strain PAC10, stronger effect = lower value
# [4] = locus YMR263W, strain SAP30, stronger effect = lower value
# [5] = locus YPL055C, strain LGE1, stronger effect = lower value
# [6] = locus YPL241C, strain CIN2, stronger effect = lower value
# [7] = locus YBR229C, strain ROT2, stronger effect = lower value
# [8] = locus YDL101C, strain DUN1, stronger effect = lower value
# [9] = locus YEL061C, strain CIN8, stronger effect = lower value
# [10] = locus YHR030C, strain SLT2, stronger effect = lower value
# [11] = locus YHR087W, strain rtc3, stronger effect = lower value
# [12] = locus YJR043C, strain POL32, stronger effect = lower value
# [13] = locus YJR075W, strain HOC1, stronger effect = lower value
# [14] = locus YLR039C, strain RIC1, stronger effect = lower value
# [15] = locus YLR058C, strain SHM2 (second series), stronger effect = lower value
# [16] = locus YLR085C, strain ARP6, stronger effect = lower value
# [17] = locus YLR262C, strain YPT6, stronger effect = lower value
# [18] = locus YML094W, strain GIM5, stronger effect = lower value
# [19] = locus YMR219W, strain ESC1, stronger effect = lower value
# [20] = locus YNL153C, strain GIM3, stronger effect = lower value
# [21] = locus YNL298W, strain CLA4 (second series), stronger effect = lower value
# [22] = locus YNL322C, strain KRE1, stronger effect = lower value
# [23] = locus YNR030W, strain Alg12, stronger effect = lower value
# [24] = locus YPR135W, strain CTF4, stronger effect = lower value
compound,measurement,setting,value
CNC(CC(=O)O)C(=O)O (configuration not stated),normalized growth,[1],1.02 (inactive)
same,normalized growth,"locus YAL040C, strain CLN3, stronger effect = lower value",1.02 (inactive)
same,normalized growth,"locus YCL061C, strain MRC1 (second series), stronger effect = lower value",1.02 (inactive)
same,normalized growth,[2],1.03 (inactive)
same,normalized growth,"locus YDR363W, strain ESC2, stronger effect = lower value",1 (inactive)
same,normalized growth,"locus YER002W, strain NOP16, stronger effect = lower value",1 (inactive)
same,normalized growth,[3],1.02 (inactive)
same,normalized growth,[4],1.01 (inactive)
same,normalized growth,"locus YMR307W, strain GAS1, stronger effect = lower value",1.02 (inactive)
same,normalized growth,"locus YNL175C, strain NOP13, stronger effect = lower value",1.01 (inactive)
same,normalized growth,"locus YNL197C, strain WHI3, stronger effect = lower value",1 (inactive)
same,normalized growth,"locus YNL224C, strain SQS1, stronger effect = lower value",1.01 (inactive)
same,normalized growth,"locus YOR083W, strain WHI5 (second series), stronger effect = lower value",1.05 (inactive)
same,normalized growth,[5],1.02 (inactive)
same,normalized growth,[6],1.03 (inactive)
CCOC(=O)c1c(N=Cc2cc(Br)c(Br)cc2O)sc2c1CCCC2,normalized growth,[1],0.131 (active)
same,normalized growth,"locus YAR019C, strain CDC15, stronger effect = lower value",0.975 (inactive)
same,normalized growth,"locus YBL105C, strain PKC1, stronger effect = lower value",0.97 (inactive)
same,normalized growth,"locus YBR135W, strain CKS1, stronger effect = lower value",0.968 (inactive)
same,normalized growth,"locus YBR136W, strain MEC1, stronger effect = lower value",0.97 (inactive)
same,normalized growth,"locus YBR160W, strain CDC28, stronger effect = lower value",0.976 (inactive)
same,normalized growth,[7],0.542 (active)
same,normalized growth,"locus YDL017W, strain CDC7, stronger effect = lower value",0.976 (inactive)
same,normalized growth,"locus YDL028C, strain MPS1, stronger effect = lower value",0.956 (inactive)
same,normalized growth,[8],0.963 (inactive) and 0.697 (active)
same,normalized growth,"locus YDL108W, strain KIN28, stronger effect = lower value",0.959 (inactive)
same,normalized growth,"locus YDL132W, strain cdc53, stronger effect = lower value",0.964 (inactive)
same,normalized growth,"locus YDL214C, strain PRR2, stronger effect = lower value",0.667 (active)
same,normalized growth,"locus YDR052C, strain DBF4, stronger effect = lower value",0.971 (inactive)
same,normalized growth,"locus YDR054C, strain cdc34, stronger effect = lower value",0.97 (inactive)
same,normalized growth,"locus YDR226W, strain ADK1, stronger effect = lower value",0.975 (inactive)
same,normalized growth,"locus YDR477W, strain SNF1, stronger effect = lower value",0.595 (active)
same,normalized growth,[9],0.265 (active)
same,normalized growth,"locus YER123W, strain YCK3, stronger effect = lower value",0.541 (active)
same,normalized growth,"locus YER133W, strain GLC7, stronger effect = lower value",0.696 (active)
same,normalized growth,"locus YFL009W, strain cdc4, stronger effect = lower value",0.983 (inactive)
same,normalized growth,"locus YFL029C, strain CAK1, stronger effect = lower value",0.977 (inactive)
same,normalized growth,"locus YFR003C, strain YPI1, stronger effect = lower value",0.961 (inactive)
same,normalized growth,"locus YFR019W, strain FAB1, stronger effect = lower value",0.804 (inactive)
same,normalized growth,"locus YFR028C, strain CDC14, stronger effect = lower value",0.982 (inactive)
same,normalized growth,"locus YGR040W, strain KSS1, stronger effect = lower value",0.612 (active)
same,normalized growth,"locus YGR052W, strain FMP48, stronger effect = lower value",0.45 (active)
same,normalized growth,[3],0.241 (active)
same,normalized growth,"locus YGR092W, strain DBF2, stronger effect = lower value",0.173 (active)
same,normalized growth,"locus YGR229C, strain SMI1, stronger effect = lower value",0.969 (inactive)
same,normalized growth,[10],0.211 (active) and 0.239 (active)
same,normalized growth,"locus YHR079C, strain IRE1, stronger effect = lower value",0.262 (active)
same,normalized growth,"locus YHR082C, strain KSP1, stronger effect = lower value",0.368 (active)
same,normalized growth,[11],0.554 (active)
same,normalized growth,"locus YHR205W, strain SCH9, stronger effect = lower value",0.458 (active)
same,normalized growth,"locus YIL147C, strain SLN1, stronger effect = lower value",0.96 (inactive)
same,normalized growth,"locus YJL095W, strain BCK1, stronger effect = lower value",0.314 (active)
same,normalized growth,"locus YJL128C, strain PBS2, stronger effect = lower value",0.959 (inactive)
same,normalized growth,"locus YJL157C, strain FAR1, stronger effect = lower value",0.589 (active)
same,normalized growth,"locus YJR016C, strain ILV3, stronger effect = lower value",0.968 (inactive)
same,normalized growth,[12],0.318 (active)
same,normalized growth,"locus YJR066W, strain TOR1 (second series), stronger effect = lower value",0.724 (inactive)
same,normalized growth,"locus YJR066W, strain TOR1, stronger effect = lower value",0.38 (active)
same,normalized growth,[13],0.769 (active)
same,normalized growth,"locus YKL048C, strain ELM1, stronger effect = lower value",0.629 (active)
same,normalized growth,"locus YKL067W, strain YNK1, stronger effect = lower value",0.674 (active)
same,normalized growth,"locus YKL101W, strain HSL1, stronger effect = lower value",0.555 (active)
same,normalized growth,"locus YKL193C, strain SDS22, stronger effect = lower value",0.964 (inactive)
same,normalized growth,"locus YKL203C, strain TOR2, stronger effect = lower value",0.614 (active)
same,normalized growth,[14],0.164 (active)
same,normalized growth,[15],0.916 (active)
same,normalized growth,[16],0.118 (active)
same,normalized growth,"locus YLR113W, strain HOG1, stronger effect = lower value",0.475 (active)
same,normalized growth,"locus YLR133W, strain CKI1, stronger effect = lower value",0.608 (active)
same,normalized growth,[17],0.17 (active)
same,normalized growth,"locus YLR403W, strain SFP1, stronger effect = lower value",0.525 (active)
same,normalized growth,"locus YML070W, strain DAK1, stronger effect = lower value",0.576 (active)
same,normalized growth,[18],0.442 (active)
same,normalized growth,"locus YMR001C, strain CDC5, stronger effect = lower value",0.975 (inactive)
same,normalized growth,"locus YMR205C, strain PFK2 (second series), stronger effect = lower value",0.635 (active)
same,normalized growth,[19],0.83 (active)
same,normalized growth,[4],0.162 (active)
same,normalized growth,"locus YMR277W, strain FCP1, stronger effect = lower value",0.968 (inactive)
same,normalized growth,"locus YNL006W, strain LST8, stronger effect = lower value",0.976 (inactive)
same,normalized growth,"locus YNL020C, strain ARK1, stronger effect = lower value",0.51 (active)
same,normalized growth,[20],0.511 (active)
same,normalized growth,"locus YNL161W, strain CBK1, stronger effect = lower value",0.981 (inactive)
same,normalized growth,"locus YNL183C, strain NPR1, stronger effect = lower value",0.468 (active)
same,normalized growth,"locus YNL207W, strain RIO2, stronger effect = lower value",0.969 (inactive)
same,normalized growth,"locus YNL222W, strain SSU72, stronger effect = lower value",0.974 (inactive)
same,normalized growth,[21],0.652 (active)
same,normalized growth,"locus YNL307C, strain MCK1 (second series), stronger effect = lower value",0.314 (active)
same,normalized growth,[22],0.714 (active)
same,normalized growth,[23],0.533 (active)
same,normalized growth,"locus YOL006C, strain TOP1, stronger effect = lower value",0.209 (active)
same,normalized growth,"locus YOL078W, strain AVO1, stronger effect = lower value",0.967 (inactive)
same,normalized growth,"locus YOL136C, strain PFK27, stronger effect = lower value",0.577 (active)
same,normalized growth,"locus YOR061W, strain CKA2, stronger effect = lower value",0.383 (active)
same,normalized growth,"locus YOR119C, strain RIO1, stronger effect = lower value",0.63 (active)
same,normalized growth,"locus YOR231W, strain MKK1, stronger effect = lower value",0.335 (active)
same,normalized growth,"locus YOR329C, strain SCD5, stronger effect = lower value",0.974 (inactive)
same,normalized growth,"locus YPL031C, strain PHO85, stronger effect = lower value",0.561 (active)
same,normalized growth,[5],0.113 (active)
same,normalized growth,"locus YPL153C, strain RAD53, stronger effect = lower value",0.511 (active)
same,normalized growth,"locus YPL204W, strain HRR25, stronger effect = lower value",0.575 (active)
same,normalized growth,"locus YPL209C, strain IPL1, stronger effect = lower value",0.975 (inactive)
same,normalized growth,[6],0.558 (active)
same,normalized growth,"locus YPL256C, strain CLN2, stronger effect = lower value",0.458 (active)
same,normalized growth,"locus YPR025C, strain CCL1, stronger effect = lower value",0.981 (inactive)
same,normalized growth,"locus YPR106W, strain ISR1, stronger effect = lower value",0.968 (inactive)
same,normalized growth,"locus YPR111W, strain DBF20, stronger effect = lower value",0.964 (inactive)
same,normalized growth,[24],0.635 (active)
same,normalized growth,"strain NNK1, stronger effect = lower value",0.96 (inactive)
same,normalized growth,"strain TSCII, stronger effect = lower value",0.971 (inactive)
CCOC(=O)CC(=O)Nc1scc(C)c1C(=O)OCC,normalized growth,[1],0.988 (inactive)
same,normalized growth,[7],0.977 (inactive)
same,normalized growth,[8],0.97 (inactive)
same,normalized growth,"locus YDL134C, strain PPH21, stronger effect = lower value",0.923 (inactive)
same,normalized growth,[2],0.995 (inactive)
same,normalized growth,[9],0.943 (inactive)
same,normalized growth,[3],0.947 (inactive)
same,normalized growth,[10],0.906 (inactive)
same,normalized growth,[11],0.924 (inactive)
same,normalized growth,"locus YJL187C, strain SWE1, stronger effect = lower value",0.958 (inactive)
same,normalized growth,[12],0.979 (inactive)
same,normalized growth,[13],0.951 (inactive)
same,normalized growth,"locus YKL190W, strain CNB1, stronger effect = lower value",0.97 (inactive)
same,normalized growth,[14],0.987 (inactive)
same,normalized growth,[15],0.98 (inactive)
same,normalized growth,[16],0.872 (inactive)
same,normalized growth,[17],0.994 (inactive)
same,normalized growth,[18],0.933 (inactive)
same,normalized growth,[19],0.968 (inactive)
same,normalized growth,[4],0.984 (inactive)
same,normalized growth,"locus YNL128W, strain TEP1, stronger effect = lower value",0.98 (inactive)
same,normalized growth,[20],0.969 (inactive)
same,normalized growth,[21],0.934 (inactive)
same,normalized growth,[22],0.957 (inactive)
same,normalized growth,[23],0.924 (inactive)
same,normalized growth,[5],0.968 (inactive)
same,normalized growth,[6],0.936 (inactive)
same,normalized growth,[24],1.14 (inactive)
